Consider ten compounds from publication PMC7826789 (International Journal of Molecular Sciences, 2021).

Test [1] has as its system EIF2AK3.
In test [2] the test system is EPHA2.
For test [3], the system named is EPHA6.
For test [4], the system named is EPHB4.
The test system of test [5] is EPHB6.
Test [6] deals with ERBB3.
The test system of test [7] is ERK3.
Test [8] has as its system ERN1.

`Cc1cccc(CC(=O)N2CCc3c2ccc(-c2cn(C)c4ncnc(N)c24)c3F)n1` [GSK2656157]: the Kinases covered entry in test [1] is given as “EIF2AK3”.

Turning to `Cn1cc(-c2ccc3c(c2)CCN3C(=O)Cc2cccc(C(F)(F)F)c2)c2c(N)ncnc21` [GSK2606414], in test [1], the Kinases covered entry is “EIF2AK3”.

As to `COC(=O)Nc1nc2ccc(Oc3ccc(NC(=O)Nc4cc(C(F)(F)F)ccc4F)cc3)cc2s1.Cl` [GW693917A], the Kinases covered result in test [2] was “EPHA2”.

Regarding `COc1cc2ncnc(Nc3cccc(Cl)c3F)c2cc1O[C@H]1CC[C@@]2(CC1)NCCNC2=O` [BI00113608], the Kinases covered entry in test [3] is listed as “EPHA6”; in test [4], “EPHB4”.

Turning to `COc1cc2ncnc(Nc3cccc(Cl)c3F)c2cc1O[C@H]1CC[C@H]([C@@H]2NCCNC2=O)CC1` [BI00133844], the Kinases covered result in test [3] is listed as “EPHA6”; in test [4], “EPHB4”.

Take `Cn1ccc(-c2cccc(Nc3ccnc4cc(-c5nccs5)ccc34)c2)n1` [GW525701]: the Kinases covered result in test [5] is “EPHB6”.

As for `COC(=O)C(NC(=O)NC1CCN(c2ccnc(Nc3ccc(F)cc3)n2)C1)c1ccccc1` (stereo not drawn) [GSK1379712], in test [5], the Kinases covered result is reported as “EPHB6”.

With `C=CC(=O)Nc1cc(-c2nn(C3CCC(N4CCN(C(C)=O)CC4)CC3)c3ncnc(N)c23)ccc1Oc1ccccc1` (stereo not drawn) [TX-85-1], in test [6], the Kinases covered entry is recorded as “ERBB3”.

Consider `Cc1cc(NC(=O)c2cccc(NC(=O)/C=C/CN(C)C)c2)ccc1Nc1nccc(-c2cccnc2)n1` [JNK-IN-7], for which the Kinases covered entry in test [7] is on record as “ERK3”.

`Cc1ccc(CNC(=O)N2CCC[C@]3(CCN(Cc4ccc(Cl)c(Cl)c4)C3)C2)cc1` [GSK2850163]: the Kinases covered entry in test [8] is listed as “ERN1”.
